Compound activity deposited in PubChem by The Scripps Research Institute Molecular Screening Center.
In the library only some 3.5% were active in any assay of this set; here they are far more common.
TEAD-YAP inh – TEAD-YAP interaction inhibition; HEK-TIYL cells, TEAD-Gal4/YAP UAS-luciferase luminescence; 640,000 tested, 1.4% active; inhibition, % at 9.12 µM; in the data active means inhibition above about 32%;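 further: 0% = median of test compound wells and 100% = reference inhibitor wells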
FBW7 act – activators of human E3 ligase FBW7; normalized activity (activation), % at 26.1 µM; 650,000 tested, 0.13% active; AlphaScreen FBW7–phospho-cyclin E peptide binding, activator screen; AID 1259310; Q969H0; in the data active means normalized activity above about 1.9%;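 further: purified mutant Fbw7 with reduced substrate affinity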
MITF primary – human MITF inhibition, primary screen | AlphaScreen MITF homodimerization, bead proximity signal | 650,000 tested, 0.91% active | O75030 | AID 1259374 | inhibition, % at 2.6 µM; in the data active means inhibition above about 50%;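 further: 0% = vehicle wells with protein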
Target sequence (O75030 whole entry, looked up): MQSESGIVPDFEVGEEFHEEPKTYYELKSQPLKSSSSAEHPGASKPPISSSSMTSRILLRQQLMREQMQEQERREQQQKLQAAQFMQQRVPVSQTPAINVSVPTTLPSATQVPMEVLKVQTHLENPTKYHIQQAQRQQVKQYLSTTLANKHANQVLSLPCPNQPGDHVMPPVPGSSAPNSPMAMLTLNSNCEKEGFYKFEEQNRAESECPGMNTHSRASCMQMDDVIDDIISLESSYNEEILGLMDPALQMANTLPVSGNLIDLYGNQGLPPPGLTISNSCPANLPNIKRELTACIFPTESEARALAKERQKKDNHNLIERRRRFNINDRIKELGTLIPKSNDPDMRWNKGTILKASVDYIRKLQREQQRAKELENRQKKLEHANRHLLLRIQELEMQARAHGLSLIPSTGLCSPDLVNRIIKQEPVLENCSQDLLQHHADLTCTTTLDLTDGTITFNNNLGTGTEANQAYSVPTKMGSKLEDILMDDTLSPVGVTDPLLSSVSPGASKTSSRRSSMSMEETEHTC
GPR151 activ – activators of human GPR151; Q8TDV0; PathHunter beta-arrestin GPR151 cells, luminescence; activation, % at 11.2 µM; 650,000 tested, 1% active; AID 1508602; in the data active means activation above about 4.9%;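 further: 0% = median of compound wells and 100% = cells with positive control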
An asterisk follows results filed as active.

SMILES	TEAD-YAP inh	FBW7 act	MITF primary	GPR151 activ
CSc1nnc(NC(=O)c2ccccc2C)s1	41*	0	3	-9
CC1=NN(c2ccc(Cl)cc2)C(=O)/C1=C\c1ccc([N+](=O)[O-])o1	7	-1	-15	-1
Cn1c(/C=N/Nc2nc3ccccc3[nH]2)nc2ccccc21	40*	0	-24	-1
COC(=O)C1=CN(Cc2ccc(OC)cc2)C=C(C(=O)OC)C1c1ccccc1F	5	1.9*	1	-2
CC12C(=O)N(c3cc(Cl)c(Cl)c(Cl)c3)C(=O)C1C1C=CC2C1 (stereo unspecified)	3	0	8	-1
COc1ccc(-c2cn3ccccc3n2)cc1	66*	0	5	-9
CC(C)C(=O)Nc1cc(-c2nc3cc(C(C)C)ccc3o2)ccc1Cl	45*	0	-15	0
C=CCNC(=O)CCCc1nc(-c2ccccc2)no1	-4	0	1	-1
CC12C(=O)N(CCCCCCN3C(=O)C4C5C=CC(C5)C4(C)C3=O)C(=O)C1C1C=CC2C1 (stereo unspecified)	-2	0	-4	1
Cc1ccc(Cn2ncc3c(NCCCN4CCOCC4)ncnc32)cc1	-1	0	-11	0
CCOC(=O)C1CCN(c2c(NCc3ccc(F)cc3)c(=O)c2=O)CC1	64*	0	12	-2
Cc1cc(/C=C\c2nc(O)c([N+](=O)[O-])c(=O)[nH]2)c(C)n1-c1ccc(C(=O)O)cc1	10	0	63*	0
O=C(/C=C/c1ccccc1)N1CCCc2ccccc21	-27	0	3	2
COc1ccc(Nc2ccnc3c(-c4ccc(O)cc4)cnn23)cn1	91*	0	-15	-2
Cc1cc2nc(-c3cccc(N)c3C)oc2cc1C	89*	0	-4	-8
COc1ccc(N2C(N)=C(C#N)C(c3ccccc3)C3=C2CCCC3=O)cc1 (stereo unspecified)	44*	0	4	0
Cc1nc2nc(C(=O)O)[nH]n2c(=O)c1Cc1ccccc1	14	0	8	-1
NNc1ccc2nnc(C(F)(F)C(F)(F)C(F)(F)F)n2n1	9	1.9*	5	0
CCCc1nn(CC(=O)N2CCCCC2C)c(=O)c2cc3ccsc3n12 (stereo unspecified)	5	0	-3	1
Cc1cc(Cl)c(OCCCN2CCOCC2)c(Br)c1	-7	0	28	-1
Cc1ccc(NC(=O)c2cccc(Br)c2)c(Br)c1	-52	2.5*	8	1
CCN1CCN(C/C=C/c2ccc(N(C)C)cc2)CC1	0	0	9	0
c1ccc(-c2ccc(CN3CCSCC3)cc2)cc1	-7	0	12	0
O=C(Nc1nc(-c2nc3ccccc3s2)cs1)c1cccc(N2C(=O)CCC2=O)c1	-12	0	-6	1
COCC(C)n1c(C)cc(C(=O)COC(=O)c2cccc(C)c2C)c1C (stereo unspecified)	46*	0	7	0
SMILES	TEAD-YAP inh	FBW7 act	MITF primary	GPR151 activ
OC1CCN(c2ccc(Nc3nccc(-c4cncc(N5CCOCC5)c4)n3)cc2)CC1	62*	0	11	0
O=C(O)c1ccc(N/N=C/C2=C(N3CCOCC3)C(=C\c3ccccc3)/CC2)cc1	-21	0	62*	0
CCCC(=O)Nc1nnc(SCC(=O)NC2CCCCC2)s1	2	0	-5	-1
Cc1cc(C)c2c(c1)-c1c(ssc1=S)C(C)(C)N2C(=O)C(C)C	17	0	52*	-1
CCc1cc(-c2oncc2-c2ccc(Br)cc2)c(O)cc1OC	55*	0	-3	0
Cn1c(=O)c2c(nc(SCC(=O)Nc3nccs3)n2Cc2ccccc2)n(C)c1=O	0	0	7	-1
CC(C)Oc1ccc(Br)cc1C(=O)N/N=C/c1ccc2c(c1)OCO2	40*	0	5	-1
Nc1nc(Nc2ccc3ncccc3c2)nc2c1ncn2-c1ccccc1	33*	52*	-10	1
CSc1nsc(SC)c1NC(=O)OC1CCCC1	7	0	11	-1
CCCCn1nnnc1SCC(=O)Nc1cccc(C)c1	-7	0	21	0
CN(C(=O)CCNC(=O)Cn1cnc2ccccc2c1=O)C1CCCCC1	3	1	-9	0
CCN(CC)C(=O)C1CCCN(c2nc(Nc3ccccc3)c3[nH]cnc3n2)C1 (stereo unspecified)	48*	0	0	3
COC(=O)C1=C(C)Nc2ncnn2C1c1cccc(Cl)c1Cl (stereo unspecified)	0	0	-1	0
Cc1nc(NCc2ccc3c(c2)OCO3)c2c(C)c(C)sc2n1	39*	0	6	2
COc1ccc(CCNc2nc(Nc3ccccc3)nc3nc[nH]c23)cc1	24	0	7	2
OC1CCC(Nc2nc(NCc3ccccc3)c3ncn(-c4ccccc4)c3n2)CC1 (stereo unspecified)	-40	0	-2	1
Oc1ccc(/C=N/N/C(=N/c2ccccn2)c2ccccn2)c(O)c1	59*	-2	45	-4
C=CCc1ccccc1OCCCCNCCCOC	2	0	24	1
CC(C)(C)C1(C)OC(=O)C(=Cc2ccc(F)cc2)C(=O)O1 (stereo unspecified)	6	0	12	-1
CCOC(=O)c1cc2c(=O)n3ccccc3nc2n(CCCOC)c1=NC(=O)c1ccccc1Br	-3	0	-1	1
CN1CCN(c2ccc(-c3nc(NCc4cccnc4)c4ncn(-c5ccsc5)c4n3)cc2)CC1	36*	0	32	-3
COc1ccc(-n2cc(-c3ccccc3)[n+]3c2SCC3)cc1	59*	0	0	0
CC(=O)Nc1ccc(Nc2nc(Nc3cnccn3)nc3c2ncn3-c2ccsc2)cc1	29	3.7*	7	4
N/C(=N\OC(=O)/C=C/c1ccccc1Cl)c1ccccn1	74*	0	-5	-6
CC(=O)Nc1ccc(Nc2nc(N3CCc4ccccc4C3)nc3c2ncn3-c2ccsc2)cc1	40*	0	10	-3
SMILES	TEAD-YAP inh	FBW7 act	MITF primary	GPR151 activ
COC(=O)c1ccccc1N=Cc1c(O)n(-c2ccccc2C)c(=O)[nH]c1=O	-8	0	4	2
CC(C)(C)c1csc(CN2CCN(CC(=O)NC3CCCCC3)CC2)n1	1	0	26	1
CC1CCC(NC(=O)c2ccc(Cn3c(=S)[nH]c4cc5c(cc4c3=O)OCO5)cc2)CC1 (stereo unspecified)	0	0	0	-3
O=C1NC(=O)C2C1C(c1ccco1)NN2Cc1ccccc1 (stereo unspecified)	-2	0	9	-1
COc1ccc(N2CCN(CC(O)COC(C)(C)C)CC2)cc1 (stereo unspecified)	-6	0	46	0
COc1ccc(Nc2nsc(C(=O)c3ccc(F)cc3)c2N)cc1	44*	0	-4	-1
CCOc1ccccc1OCC(=O)N/N=C/c1cc(C)ccc1O	61*	-2	-14	0
Cc1nc2c(c(=O)[nH]1)CCN(C(=O)c1cc3nc(C4(C)CC4)cc(C(F)(F)F)n3n1)C2	2	0	1	1
Clc1ccc(-n2cc(-c3ccccc3)c3c(NCc4ccccc4Cl)ncnc32)cc1	8	0	4	0
